# TRPV1 potentiator: HTS Assay for Compounds that Act as Potentiators of the Vanilloid Receptor 1. Transient receptor potential cation channel subfamily V member 1 (Homo sapiens), Q8NER1. TRPV1-expressing cells, Fluo-8 calcium influx, capsaicin EC20 potentiation. potentiation, % at 8.33 µM. hit rate 0.02% among 320,000. AID 540277, 2011; in the data active means potentiation above about 80%; inconclusive means between about 30% and that limit; further: 0% is about no effect
#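 TRPV1-expressing cells were cultured overnight at 35.5C and loaded with Fluo-8 calcium dye for 40 to 90 min at room temperature. After a 10 s baseline, compound was added and calcium influx was read kinetically for 3 min (ex 480/em 520 nm).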
# TRPML1 blocker: qHTS for Inhibitors of the Human Mucolipin Transient Receptor Potential 1 (TRPML1); activity change, negative = inhibition, % (no concentration beside the values); hit rate 0.02% among 390,000; TRPML1-inducible cells, Ca2+ dye fluorescence, FDSS; stronger effect = lower value; inhibition of EC80 agonist-evoked calcium signal; Mucolipin-1 (Homo sapiens), Q9GZU1; in the data active means activity change below about -50%; inconclusive means between about -30% and that limit;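 further: stimulus is agonist 54-4 at its EC80 concentration; on the % scale 0 is the no-effect control and ±100 the full control effect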
# Target sequence (Q9GZU1 whole entry, looked up): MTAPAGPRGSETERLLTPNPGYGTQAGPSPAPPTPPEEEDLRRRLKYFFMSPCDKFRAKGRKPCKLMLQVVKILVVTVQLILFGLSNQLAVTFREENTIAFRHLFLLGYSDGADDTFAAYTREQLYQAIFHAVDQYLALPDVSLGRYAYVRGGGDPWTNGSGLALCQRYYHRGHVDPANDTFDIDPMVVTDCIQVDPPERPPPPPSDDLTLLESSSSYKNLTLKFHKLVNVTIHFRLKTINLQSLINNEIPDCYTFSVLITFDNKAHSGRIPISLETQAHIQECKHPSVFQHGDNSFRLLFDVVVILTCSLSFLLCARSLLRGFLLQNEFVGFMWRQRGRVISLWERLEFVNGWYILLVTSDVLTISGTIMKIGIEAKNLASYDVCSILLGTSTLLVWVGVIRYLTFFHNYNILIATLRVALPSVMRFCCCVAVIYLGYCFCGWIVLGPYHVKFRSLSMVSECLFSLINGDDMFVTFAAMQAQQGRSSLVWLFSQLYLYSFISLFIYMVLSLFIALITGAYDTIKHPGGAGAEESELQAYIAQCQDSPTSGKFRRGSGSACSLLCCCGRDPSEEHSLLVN
#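 TRPML1-DL cells, Tet-induced overnight (~16 h, 37 °C) at 1,500 cells/well, were loaded with Ca8 no-wash dye plus quencher for 45-90 min at room temperature. Compounds were pinned during FDSS kinetic reading; agonist 54-4 at EC80 (4 uM final) then added.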
# TRPML1 ag: qHTS for Agonists of the Human Mucolipin Transient Receptor Potential 1 (TRPML1). Mucolipin-1 (Homo sapiens), Q9GZU1. TRPML1-expressing cells, Ca2+ dye fluorescence, FDSS. activation, % (test concentration not listed). hit rate 0.12% among 410,000. AID 624414, 2012; in the data active means activation above about 50%; inconclusive means mostly about 30% to 49%; further: 0% is about no effect
#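 Cells: TRPML1-DL, 1X Tet inducer, ~16 h at 37 degrees C/5% CO2. Dye: ABD Ca8 no-wash + quencher, 45-90 min RT. Read: 10 s baseline, compound add, 110 s agonist phase; 54-4 EC80 (4uM final), 110 s antagonist phase.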
# TRPV1 agonist: HTS Assay for Compounds that Act as Agonists of the Vanilloid Receptor 1 | Transient receptor potential cation channel subfamily V member 1 (Homo sapiens), Q8NER1 | TRPV1-expressing cells, Fluo-8 calcium influx, agonist mode | activation, % at 8.33 µM | hit rate 0.19% among 320,000 | AID 540275, 2011; in the data active means activation above about 80%; inconclusive means between about 30% and that limit; further: 0% is about no effect
#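 Cells expressing TRPV1 were dye-loaded with Fluo-8 and read kinetically: 10 s baseline, 3 min after compound (agonist portion), then 2 min after EC20 capsaicin (allosteric enhancer portion). Calcium-bound dye fluorescence at 480/520 nm.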
# TRHR agonist: qHTS for Small Molecule Agonists and Allosteric Enhancers of Human TRH Receptor: Primary Screen for Agonists; activation, % at 2 µM; TRHR cells, calcium flux fluo-8, FDSS agonist mode; hit rate 0.18% among 360,000; AID 493084, 2011; in the data active means activation above about 30%; further: 0% is about no effect
#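 TRHR-expressing cells, plated overnight in medium with 10% serum, were loaded with fluo-8 calcium dye at room temperature. After a 10 s baseline, library compound was pin-added and calcium release was recorded kinetically (ex 480/em 530) as agonist response.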
# TRHR PAM: qHTS for Small Molecule Agonists and Allosteric Enhancers of Human TRH Receptor: Primary Screen for Enhancers. hit rate 0.66% among 360,000. Thyrotropin-releasing hormone receptor (Homo sapiens), P34981. AID 493056, 2011. enhancement, % at 2 µM. TRHR cells, fluo-8 calcium fluorescence, EC20 TRH enhancement; in the data active means enhancement above about 30%; further: 0% is about no effect
#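 TRHR-expressing cells loaded with fluo-8 calcium dye were read kinetically (ex 480/em 530) during compound addition, then stimulated with an EC20 of TRH (10 nM final). Enhancement of the Gq-mediated intracellular calcium response was scored.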
# Active calls of the source: *; u = inconclusive; x = no result given. Only some compounds are listed: those with a hit (about 0.99% of all), similar ones and a draw of the others.
SMILES,TRPV1 potentiator,TRPML1 blocker,TRPML1 ag,TRPV1 agonist,TRHR agonist,TRHR PAM
Cc1cc2c(s1)c1cnn(Cc3ccc(F)cc3)c(=O)c1n2C,x,x,x,x,0,2
COc1ccc2nc(-c3ccccc3)cc(C(=O)OCC(=O)N3CC(C)OC(C)C3)c2c1 (stereo not given),-6,42,6,17,4,41*
COc1cccc(C(=O)Nc2ccncc2)c1OC,5,-16,-1,2,0,-6
CCn1c(SCC(=O)NCc2ccco2)nnc1-c1ccc(N(C)C)cc1,x,x,-1,x,x,x
CCc1nnc(NC(=O)c2ccccc2NC(=O)C2CCN(C(=O)c3ccco3)CC2)s1,x,x,-1,x,x,x
C/C(=C\C=C(C#N)C#N)c1cc(C#N)c(N)o1,2,3,54*,10,11,-6
Cc1c([S+](=O)([O-])N2CCN([S+](=O)([O-])c3c(F)cccc3F)CC2)sc2ccc(Cl)cc12,x,x,x,x,1,1
CCCCNC(=O)C(CC)n1c(SCc2cccc(F)c2)nc2ccncc21 (stereo not given),x,x,-1,x,x,x
COc1ccc(C2C(C(=O)c3cccs3)=C(O)C(=O)N2c2nncs2)cc1 (stereo not given),-17,-23,24,u,36*,3
CC(C)OP(=O)(OC(C)C)C(NC(=O)c1ccccc1Br)C(N)=O (stereo not given),-8,-12,-1,1,-1,32*
CCN(CC)C1=CC2=CC(=C(C#N)C#N)CCC2CC1 (stereo not given),7,u,105*,0,0,4
CN(C(=O)c1ccc(NC(=O)c2ccco2)cc1)c1ccccc1,3,15,-1,6,0,2
O=C(NCc1ccco1)c1ccc([N+](=O)[O-])o1,-7,-8,0,-1,0,69*
CC(NC(=O)CSc1nnc(-c2cc3cc(Cl)ccc3o2)n1C)c1ccccc1 (stereo not given),-33,11,1,-2,0,32*
COC(=O)C1=C(C)OC(N)=C(C#N)C1c1ccccc1F (stereo not given),-4,4,-1,-1,0,-2
COc1cc(/C=C(\C#N)c2nc3ccccc3[nH]2)cc(OC)c1O,0,4,u,u,65*,8
N#CC(C#N)=C1C=C2C=C(N3CCCCC3)CCC2CC1 (stereo not given),0,-26,109*,102*,249*,-21
Cc1cc2c(s1)c1cnn(Cc3ccccc3)c(=O)c1n2C,x,x,x,x,-1,0
Clc1ccccc1OCc1nnc(-c2ccccc2Br)o1,-6,-10,2,18,0,-8
COc1ccc(OC(=O)COc2cc(C)ccc2C)cc1,-6,-7,-1,6,0,-3
CC(C(=O)c1ccccc1)[n+]1cccc(Cl)c1 (stereo not given),x,x,-1,x,x,x
CCCNC(=O)C/C(C)=N/NC(=O)COc1ccc(C)cc1Br,-36,-3,0,4,0,20
O=C(C1COc2ccccc2O1)N1CCN(S(=O)(=O)c2cc(F)ccc2F)CC1 (stereo not given),0,7,4,21,0,-2
COc1ccc(CN(Cc2ccccc2)C(=O)c2ccco2)cc1COc1ccc(NC(C)=O)cc1,x,x,-1,x,x,x
CCCNC(=O)c1cnn2c(C(F)F)cc(-c3ccccc3)nc12,x,-9,-1,x,0,30*
CCCCCCn1c(O)c(/C=C2\C=NN=C2c2ccccc2)sc1=S,14,1,0,-5,-1,33*
CN(C)c1ccc(C=Cc2ccnc3ccccc23)cc1N,x,x,0,x,x,x
Cc1nnc(NC(=O)C2CC(=O)N(c3ccc4c(c3)OCCO4)C2)s1 (stereo not given),-13,-11,0,0,0,35*
O=C1C2CCCN2C(=O)N1CCCN1CCN(c2cccc(Cl)c2)CC1 (stereo not given),-3,-10,0,1,0,-5

# Screening data deposited in PubChem BioAssay by National Center for Advancing Translational Sciences (NCATS).
